Screening data as filed in PubChem BioAssay.
Compounds with a hit are over-represented: about 8% of the library has one in this group of screens.
SW480 rerep: A quantitative high throughput screen for small molecules that induce DNA re-replication in SW480 colon adenocarcinoma cells. SW480 DNA re-replication, Hoechst DNA content imaging, 48 h. 340,000 tested, 1.8% active. Potency, µM (top dose mostly 46.1 µM), for inactives: at the top dose re-replication activation, hits mostly activators. AID 624297, 2012; note: % of control where 0% means no effect; nearly all actives have a fitted effect of over 55% in size
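SW480 cells exposed to compounds for 48 hr at 37 C, 5% CO2, then Hoechst-stained 40 min. Nuclear DNA content imaged by fluorescence scanning (405 nm excitation, 500-530 nm emission); re-replication scored as increased high-intensity nuclei.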
KB-3-1 tox: qHTS assay for MDR1-selective chemotherapeutics: Primary screen using the parental adenocarcinoma cell KB-3-1; KB-3-1 viability, CellTiter-Glo ATP luminescence, 72 h; Potency, µM (titrated, usually from 46.1 µM), usual class: cytotoxic; 400,000 tested, 1.4% active; note: % is set by controls: 0 for no effect and ±100 for the full control effect; nearly all actives have a fitted effect of over 60% in size
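Multi-concentration cytotoxicity screen in KB-3-1 cells grown in DMEM lacking phenol red with 10% FBS. After 72 h at 37 °C with compound, ATP-dependent luminescence was recorded.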
KB-V1 cytotox: qHTS assay for MDR1-selective chemotherapeutics: Primary screen using the drug-selected MDR subline cells KB-V1; KB-V1 MDR cells viability, CellTiter-Glo, 72 h; Potency, µM (series often up to 46.1 µM), hits mostly cytotoxic; 400,000 tested, 3.4% active; AID 1347076, 2019; note: % is set by controls: 0 for no effect and ±100 for the full control effect; nearly all actives have a fitted effect of over 60% in size
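Readout: CellTiter-Glo luminescence, 10 min after addition. Cells: KB-V1 MDR subline, 72 h at 37 degrees C with compound. Analysis: corrected, normalized data fitted to concentration-effect curves.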
HT1080 IDH1KD tx: qHTS for induction of synthetic lethality in tumor cells producing 2HG: qHTS for the HT-1080-IDH1KD cell line; 360,000 tested, 2% active; Potency, µM (titrated, usually from 46.1 µM), without a hit: at the top dose activity, negative = toxicity, most hits filed as cytotoxic; HT-1080 IDH1 knockdown viability, ATP luminescence, 48 h;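 note: 0% = DMSO wells and -100% = cell-free medium wells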
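IDH1KD HT-1080 cells, 750/well, RPMI + 5% FBS; compound pinned after 2 h settling; 48 h, 37 °C; CellTiter-Glo luminescence; % activity normalised to DMSO and no-cell wells; curves fitted, classed by r2 and efficacy.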
MCF10A rerep: A quantitative high throughput screen for small molecules that induce DNA re-replication in MCF 10a normal breast cells; MCF 10A DNA re-replication, Hoechst nuclear intensity, 48 h; Potency, µM (series often up to 46.1 µM), for the others: top-dose activity, positive = re-replication, usual class: activators; 350,000 tested, 2.9% active; AID 624296, 2012; note: % of control where 0% means no effect; nearly all actives have a fitted effect of over 50% in size
HT1080NT lethal: qHTS for induction of synthetic lethality in tumor cells producing 2HG: qHTS for the HT-1080-NT fibrosarcoma cell line. HT-1080-NT fibrosarcoma viability, CellTiter-Glo ATP luminescence, 48 h. Potency, µM (titrated, usually from 46.1 µM), inactives show at the top dose activity, negative = less viability, hits mostly cytotoxic. 360,000 tested, 1.6% active. AID 686970, 2013;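 note: NT is the 2HG producing partner of a matched IDH1 knockdown line; 0% = DMSO-treated cells and -100% = media-only wells without cells; nearly all actives have a fitted effect of over 55% in size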
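Luminescent CellTiter-Glo readout after 48 hours of compound exposure at 37 degrees C defined viability of HT-1080-NT cells. Activity was normalized to DMSO wells and cell-free media wells; concentration-response curves were fitted and assigned curve classes.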
Active calls of the source: *; i = inactive; ? = inconclusive; nt = not tested or not shown; [ ] = dose if it differs, or a comment. Calls come from the whole dose curve; as a rule, active = well fitted curve in the direction sought with a large enough effect; inconclusive = small, poorly fitted or top-dose-only effect, or another doubt; inactive = no such curve, though single readings can be large; an effect the other way counts as inactive or inconclusive. Potency is the fitted concentration of half-maximal effect.

SMILES	SW480 rerep	KB-3-1 tox	KB-V1 cytotox	HT1080 IDH1KD tx	MCF10A rerep	HT1080NT lethal
CCc1ccc(NC(=O)NCC2CCN(Cc3cccc(Cl)c3)CC2)cc1	?	?	i	-7%	-10%	?
CNC(=S)N/N=C/c1c(C)nn(-c2ccccc2)c1Cl	?	i	?	8.9µM*	?	?
C=C(NC(=O)C(=C)NC(=O)c1csc(C2=NC3c4csc(n4)C4NC(=O)c5csc(n5)C(C(C)(O)C(C)O)NC(=O)C5CSC(=N5)/C(=C/C)NC(=O)C(C(C)O)NC(=O)c5csc(n5)C3(CC2)NC(=O)C(C)NC(=O)C(=C)NC(=O)C(=C)NC(=O)C(C(C)C)NC2C=Cc3c(C(C)O)cc(nc3C2O)C(=O)OC4C)n1)C(N)=O (stereo not given)	1.2µM*	?	?	5.2µM*	?	?
O=C(NCc1ccco1)c1cccc(NC(=O)c2ccco2)c1	?	7.3µM*	i	-16%	?	?
Cc1cccc(CCNC(=O)Cn2ncc3c(=O)oc4ccccc4c32)c1	nt	i	i	nt	nt	nt
O=C(Nc1ncnc2c1C(c1ccccc1)c1c(ccc3ccccc13)O2)c1ccccc1 (stereo not given)	12%[9.22 µM]	13µM*	?	nt	?	nt
CNS(=O)(=O)c1cccc(C(=O)OCC(=O)NC(C)CCc2ccccc2)c1 (stereo not given)	-9%	i	i	0%	4%	8%
Oc1c(Br)cc(Br)cc1CNc1cnc2ccccc2c1	2%	i	i	-7%	23µM*	5%
O=C(Nc1nc(-c2ccccn2)cs1)c1ccc(-c2ccccc2F)o1	?	?	i	?	21µM*	?
CC(C)OC(=O)Nc1ccc2c(c1)N(C(=O)N1CCN(C)CC1)c1ccccc1CC2	-61%	?	?	23µM*	?	23µM*
NNC(=O)CSc1cccc2cccnc12	-150%	i	i	14%	-42%	0%
Cc1sc(NC(=O)c2ccc(=O)n(C)n2)nc1-c1ccccc1	-87%	i	i	-17%	23µM*	-13%
CN1CCN(C(=S)SCC(=O)Nc2nc(-c3ccccc3)c(-c3ccccc3)o2)CC1	-108%	?	21µM*	0%	12µM*	-19%
Cc1cccn2c(=O)cc(COc3ccc(NC(=O)COc4ccc(F)cc4)cc3)nc12	nt	i	i	nt	nt	nt
CSc1nsc(/C=C/Nc2ccc(Cl)cc2)c1C#N	5%[9.22 µM]	i	i	-18%	?	-18%
COc1cccc(/C=N/NC(=S)NC2CC3CC2C2C=CCC32)c1O (stereo not given)	14%	i	i	-11%	?	-3%
CCN(CC)c1ccc(NC(=O)c2ccco2)cc1	-5%	i	?	6%	1%	19%
COc1cc2c(cc1OC)C(c1cccs1)N(C(=O)C(C)C)CC2 (stereo not given)	4%	?	14µM*	-16%	1%	-9%
COc1cccc(C(=O)Nc2ccc3[nH]c(=O)[nH]c3c2)c1OC	0%	1.2µM*	0.73µM*	6%	3%	0%
CN(C)CCOC1c2ccccc2C=Cc2ccccc21	3%	i	i	-18%	2%	-18%
CN(Cc1ccc(-n2cccn2)cc1)C(=O)c1cnn2c1NC(c1ccco1)CC2C(F)(F)F (stereo not given)	4%	?	4.6µM*	-7%	?	-8%
COc1ccc(OCCNc2cc(N3CCOCC3)ccc2[N+](=O)[O-])cc1	-4%	i	?	?	1%	?
Cc1cnc(NC(=O)CC(C)c2ccccc2)s1 (stereo not given)	5.8µM*	21µM*	?	?	10µM*	?
C=CCn1c(SC(C)C#N)nc2ccccc2c1=O (stereo not given)	nt	i	i	nt	nt	nt
COc1ccc(NS(=O)(=O)c2ccc(OC)c(N(C)S(=O)(=O)c3ccc(Cl)cc3)c2)cc1	9%	i	?	?	3%	14µM*
